According to PubChem BioAssay (NCI):
About 79,000 compounds went through this panel and 15% of them were active in at least one assay; those are over-represented in the sample as a whole. Values without a mark were called inactive. Active and inactive are the calls of the source. Rule as the data show it: active = growth inhibition above about 70%; inactive = the rest.

Key:
[1] = NCI Yeast Anticancer Drug Screen. Data for the rad50 strain (AID 155);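 also: 0% = growth of vehicle-only cultures of the same strain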; settings: S. cerevisiae rad50 strain growth inhibition; at 50.0 µM; hits give high values
Summary of the method: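 Yeast carrying a defined DNA repair defect were exposed to test compounds, and growth was compared with vehicle-treated controls to give percent inhibition.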

[2] = NCI Yeast Anticancer Drug Screen. Data for the mec2-1 strain (AID 157); settings: S. cerevisiae mec2-1 strain, at 50.0 µM, hits give high values
Summary of the method: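 Strain: mec2-1 (DNA repair/cell cycle alteration). Compound exposure, then growth measured; inhibition expressed relative to vehicle.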

[3] = NCI Yeast Anticancer Drug Screen. Data for the sgs1 mgt1 strain (AID 161);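 also: 0% = growth of cultures given vehicle only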; settings: S. cerevisiae sgs1 mgt1 strain, at 50.0 µM, hits give high values
Summary of the method: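 Genetically altered yeast, compound exposure, growth inhibition relative to vehicle.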

[4] = NCI Yeast Anticancer Drug Screen. Data for the cln2 rad14 strain (AID 165);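 also: 0% = growth equal to vehicle treated cultures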; settings: S. cerevisiae cln2 rad14 strain, at 50.0 µM, hits give high values
Summary of the method: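 Compounds are applied to the cln2 rad14 yeast strain, and growth is then compared with that of vehicle-treated cultures to give inhibition.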

[5] = NCI Yeast Anticancer Drug Screen. Data for the bub3 strain (AID 167); settings: S. cerevisiae bub3 mutant strain, at 50.0 µM, hits give high values
Summary of the method: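 Compounds were applied to a genetically altered yeast strain carrying a cell-cycle control defect. Growth inhibition was scored against vehicle-treated controls.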

[6] = NCI Yeast Anticancer Drug Screen. Data for the mlh1 rad18 strain (AID 175); settings: S. cerevisiae mlh1 rad18 strain growth inhibition; at 50.0 µM; hits give high values
Summary of the method: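 Read-out is yeast growth inhibition, calculated against vehicle-only controls. The compound was applied to a strain engineered with DNA damage repair alterations.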

SMILES | growth inhibition [1] [%] | growth inhibition [2] | growth inhibition [3] [%] | growth inhibition [4] [%] | growth inhibition [5] [%] | growth inhibition [6] [%]
Cc1cc(C)c(NC(=O)c2cc(C(=O)O)c(C(=O)Nc3c(C)cc(C)cc3C)cc2C(=O)O)c(C)c1 | 8.7 | 2.5% | -15.6 | -7.1 | 2.5 | -1.55
CCCCCCCCCCCCCCCCN (tested in a mixture with another compound) | 29.9 | -11.1% | 7.9 | -24.1 | 26.5 | 17.4
O=C(Cc1cccc2ccccc12)NO | 18.3 | 5.05% | 6.7 | -32.3 | -28.4 | 11.6
CCCCCCCOC(=O)C(N)c1ccccc1 (configuration not stated) | -5.2 | -32.1% | -22.4 | 7.5 | -7.6 | 4.1
CN(C)C(=Nc1ccccc1)N(C)N | -1.2 | 5.7% | -12.9 | 0.75 | 1.9 | 0.95
CC(O)CNC(=O)C(C)Oc1ccc(OCC2CCCCC2)cc1 (configuration not stated) | -2.8 | -12.9% | 6.65 | -9.7 | -53.7 | -15.9
CC(C)C(C)NC(=O)C(C)(C)C(C)(C)C (configuration not stated) | -4.85 | -6.35% | 10.6 | -11.2 | -0.7 | -5.55
CCOC(=O)N1CCN(c2c(N)nc(C)[nH]c2=O)CC1 | -49.6 | -20.9% | -55.3 | -14.8 | 19.1 | -58.5
Cc1ccc(S(=O)(=O)OC2CCCCCCCCCCC2=O)cc1 (configuration not stated) | -3.55 | 6.1% | -7.1 | -11.9 | -0.2 | 6.3
CC(C)n1nnnc1-c1ccccc1 | -6.45 | -8.5% | 2 | -15.9 | -3.1 | 1.15
Cn1nc(NC(=O)c2cc(N)nn2C)cc1C(=O)Nc1ccc2cc(S(=O)(=O)O)cc(S(=O)(=O)O)c2c1 | -14.1 | -16.7% | -10.3 | 7.65 | 13.7 | -3
NNC(=O)C(=O)Nc1nccs1 | 0.65 | 0.85% | 2.05 | 6.95 | -5.3 | -4.6
CC1=CC(=O)C(CN(C)C)(CN(C)C)C(C)(C)C1 | 4.85 | 9.35% | 7.65 | 0.25 | -1.65 | 13.1
O=C1OC(c2ccc([N+](=O)[O-])cc2)=N/C1=C\c1ccccc1 | 1.85 | 4.5% | 11.1 | 5.45 | 6.25 | -11.5
CCOc1ccc(NC(=O)C(=O)CC(=O)c2sc(NNC(C)=O)nc2C)cc1 | -21.1 | 2.95% | 17.5 | 14.4 | 5.4 | -8
CCOC(=O)C1(O)c2ccccc2NC(=S)N1CC(Br)CBr (configuration not stated) | 19.9 | -60.3% | 15.8 | -7.6 | 2.35 | 32.6
OC(C#Cc1ccccc1)(C#Cc1ccccc1)/C=C/c1ccccc1 | 17.1 | -5% | -5.85 | -7.95 | -9.15 | 11.5
C[C@H]1C(=O)OCN1S(=O)(=O)C(C)(C)C | -0.05 | 25% | 16.1 | -1.8 | 16.1 | -2.95
NC1=NC(=O)C(CC(=O)Nc2ccc(Cl)cc2Cl)S1 (configuration not stated) | -12.4 | -17.6% | -15.2 | 3.3 | -5.6 | -5.6
CS(=O)c1ccc(/C=C2/C=Cc3ccccc32)cc1 (configuration not stated) | 32.8 | 27.3% | 30.5 | 22.1 | 48.7 | 36
O=C(NC(Cc1c[nH]c2ccccc12)C(=O)O)C(=O)c1c[nH]c2ccccc12 (configuration not stated) | -9.9 | -14.6% | 27.5 | 0.9 | 15.2 | 4.2

SMILES | growth inhibition [1] [%] | growth inhibition [2] | growth inhibition [3] [%] | growth inhibition [4] [%] | growth inhibition [5] [%] | growth inhibition [6] [%]
O=C(O)c1ccccc1N1C(=O)c2ccccc2C1=O | 4.95 | -33.2% | -4.1 | 8.2 | 11.2 | -1.55
Oc1ccccc1CNc1ncc(Cl)cc1Cl | 24.9 | 16% | 26.8 | -5.15 | 39.1 | 19.4
O=C1CC2CCC(C1)S2=O (configuration not stated) | 19.6 | -10.5% | 17.5 | 23 | 12.8 | 18.5
CC(=O)Nc1ncc(Sc2ccc([N+](=O)[O-])cc2)s1 | -6.5 | -30.9% | -8.35 | 15.3 | -11.8 | 5.65
CC(C)(C)OC(=O)N(CCCCNC(=O)C(F)(F)F)CCCNC(=O)C(F)(F)F | -26.4 | -30.3% | -26 | 11.6 | -29.8 | -86
CCCCCCCCSC1=NS(=O)(=O)c2ccccc21 | 64 | 28.6% | 44.5 | 31.1 | 49.2 | 31.1
O=NC1C(Cl)C2CC1C1C(Cl)C(Cl)CC21 (configuration not stated) | 35 | 14.7% | 52.9 | 40.4 | 27.4 | 33.1
CCOC(=O)C(=CNC(=S)c1cccnc1)C(=O)OCC | -23.9 | -37.7% | -20.9 | -7.75 | -10 | -1.5
CCC(C)(C)c1ccccc1 | 13.2 | 6% | 20 | 10.9 | 8.95 | 15.3
CC(=O)N(CCc1ccccc1)C(C)(C#N)c1ccccc1 (configuration not stated) | -0.2 | 4% | -30.9 | -22.4 | -12.2 | -29.4
CCOC(=O)C1CCC2c3[nH]c4ccccc4c3CCN2C1=O (configuration not stated) | -25.3 | -39.8% | -8.65 | 1.6 | 31.1 | -20.9
CC(O)COc1ccccc1Cl (configuration not stated) | 5.2 | -2% | 16.5 | -46.9 | -0.4 | 6.85
NC(=O)c1ncccc1C(=O)O | -9.2 | -9.65% | -18.6 | 2.3 | -13.6 | -12.2
CCOC(=O)c1ccc(NN=NCCF)cc1 | 15.8 | 10% | 0.4 | 6.4 | -32.5 | -44.1
CN(C)CCC(CCN(C)C)=NOC(=O)c1ccccc1 | -5.45 | -20.2% | 10.1 | 8.55 | 21.4 | 15.6
Oc1c(CN2CCN(c3ccccc3)CC2)cc(Br)c2cccnc12 | 34 | 19.9% | 41.4 | -0.3 | 9.4 | 39.6
CC[C@@]1(OC(=O)CN2CCNCC2)C(=O)OCc2c1cc1n(c2=O)Cc2cc3ccccc3nc2-1 | 52.1 | 70.8% (active) | 49.1 | 29.6 | 26.1 | 10.1
O=C(O)C1=C/C(=C\C=[N+]2c3cc(O)c(OC4OC(CO)C(O)C(O)C4O)cc3CC2C(=O)[O-])CC(C(=O)O)N1 (configuration not stated) | -10.4 | -3.75% | 12.2 | -26.1 | 5.8 | 6
COc1ccc(NS(=O)(=O)c2ccc(NC(=O)NCCCl)cc2)nn1 | 13 | -0.2% | -9.85 | 8.95 | 2.55 | 5.85
CC(C)c1cccc(C(C)C)c1N1C(=O)C(=O)C(c2nc3ccccc3s2)C(=O)C1=O | -11.7 | -17.1% | -7.65 | -10 | 1.55 | -12.2
CC1(C)OC2COC(CNCC3OCC4OC(C)(C)OC34)C2O1 (configuration not stated) | 3 | -14.4% | -6.75 | -22.3 | -14.8 | 4.55
